Where “and” joins values, the source holds several entries; their conditions need not be identical. Identical values can stand only once. In all, about 5,500 compounds went through this assay and about 2,000 (36%) were called active. About 18% were inconclusive and are not listed. No stated cut-off is given here; in the data, active means normalized growth mostly below about 0.91 (no sharp cut-off); inconclusive means no clear call, values can overlap the other calls; inactive means mostly above about 0.92. This is one part of the list.
Experiment: chemical genetic growth profiling, strain panel (AID 1159580);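 further: tested at 20 µM; growth read once vehicle control cultures reached saturation at 30 °C; 1 = growth at the plate median or of vehicle wells; lower values mean less growth of the strain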
Conditions: S. cerevisiae deletion strains, growth OD

Measured: normalized growth

CCOC(=O)[C@H](CCc1ccccc1)N[C@@H](C)C(=O)N1CCC[C@H]1C(=O)O
inactive: locus YAL021C, strain ccr4, hits give low values 0.98 | locus YAL026C, strain drs2, hits give low values 1 | locus YAL030W, strain snc1, hits give low values 0.992 | locus YBL061C, strain skt5, hits give low values 0.987 | locus YBR009C, strain hhf1, hits give low values 1.01 | locus YBR021W, strain FUR4, hits give low values 1.01 | locus YBR023C, strain chs3, hits give low values 0.988 | locus YBR171W, strain sec66, hits give low values 0.979 | locus YBR229C, strain ROT2, hits give low values 1 | locus YBR231C, strain swc5, hits give low values 1 | locus YBR279W, strain paf1, hits give low values 0.973 | locus YCL011C, strain gbp2, hits give low values 0.976 | locus YCL016C, strain dcc1, hits give low values 0.969 | locus YCL029C, strain bik1, hits give low values 1.02 | locus YCL061C, strain MRC1, hits give low values 1.01 | locus YCL069W, strain vba3, hits give low values 0.988 | locus YCR088W, strain abp1, hits give low values 0.995 | locus YDL005C, strain med2, hits give low values 0.995 | locus YDL035C, strain GPR1, hits give low values 1.03 | locus YDL040C, strain nat1, hits give low values 0.992 | locus YDL074C, strain BRE1, hits give low values 1.02 | locus YDL101C, strain DUN1, hits give low values 1.01 | locus YDL134C, strain PPH21, hits give low values 1.01 | locus YDL185W, strain tfp1, hits give low values 1.01 | locus YDL192W, strain arf1, hits give low values 1.01 | locus YDR001C, strain nth1, hits give low values 0.996 | locus YDR069C, strain doa4, hits give low values 0.984 | locus YDR101C, strain arx1, hits give low values 0.994 | locus YDR137W, strain rgp1, hits give low values 0.988 | locus YDR159W, strain sac3, hits give low values 0.937 | locus YDR162C, strain NBP2, hits give low values 1.01 | locus YDR195W, strain ref2 0.981 | locus YDR297W, strain sur2, hits give low values 1 | locus YDR318W, strain mcm21, hits give low values 1.02 | locus YDR334W, strain swr1, hits give low values 0.998 | locus YDR335W, strain msn5, hits give low values 0.991 | locus YDR388W, hits give low values 1.02 | locus YDR392W, strain spt3, hits give low values 0.923 | locus YDR502C, strain sam2, hits give low values 1.01 | locus YEL003W, strain gim4, hits give low values 1 | locus YEL037C, strain rad23, hits give low values 0.988 | locus YEL061C, strain CIN8 (second series), hits give low values 0.999 | locus YEL061C, strain CIN8, hits give low values 0.999 | locus YER015W, strain faa2, hits give low values 1 | locus YER016W, strain bim1, hits give low values 0.98 | locus YER110C, hits give low values 1.02 | locus YER111C, strain swi4, hits give low values 0.985 | locus YER155C, strain BEM2 (second series), hits give low values 1.02 | locus YER155C, strain BEM2, hits give low values 0.996 | locus YER167W, strain BCK2, hits give low values 0.997 | locus YFR010W, strain ubp6, hits give low values 1.01 | locus YGL078C, strain dbp3, hits give low values 1.01 | locus YGL086W, strain mad1, hits give low values 0.998 | locus YGL167C, strain pmr1, hits give low values 0.99 | locus YGL173C, strain kem1, hits give low values 0.995 | locus YGL227W, strain vid30, hits give low values 0.996 | locus YGL240W, strain doc1, hits give low values 0.985 | locus YGL248W, strain PDE1, hits give low values 1 | locus YGL253W, strain hxk2, hits give low values 0.987 | locus YGR078C, strain PAC10, hits give low values 1.02 | locus YGR135W, strain pre9, hits give low values 1.02 | locus YGR252W, strain gcn5, hits give low values 1.05 | locus YHR013C, strain ard1, hits give low values 0.967 | locus YHR027C, strain rpn1, hits give low values 1.01 | locus YHR030C, strain SLT2, hits give low values 0.998 and 1.03 | locus YHR079C, strain IRE1 (second series), hits give low values 1.01 | locus YHR079C, strain IRE1, hits give low values 1.05 | locus YHR094C, strain hxt1, hits give low values 1.01 | locus YHR129C, strain ARP1, hits give low values 0.998 | locus YHR142W, strain chs7, hits give low values 0.98 | locus YHR200W, strain rpn10, hits give low values 1.01 | locus YIL066C, strain RNR3, hits give low values 1.01 | locus YIL073C, strain SPO22, hits give low values 1.07 | locus YIL125W, strain kgd1, hits give low values 1.01 | locus YIR030C, strain dcg1, hits give low values 1.01 | locus YJL092W, strain hpr5, hits give low values 1 | locus YJL095W, strain BCK1 (second series), hits give low values 1 | locus YJL095W, strain BCK1, hits give low values 1.02 and 1.03 | locus YJL115W, strain asf1, hits give low values 0.989 | locus YJL129C, strain trk1, hits give low values 0.954 | locus YJL134W, strain LCB3, hits give low values 1 | locus YJL154C, strain vps35, hits give low values 0.99 | locus YJL164C, strain tpk1, hits give low values 0.98 | locus YJL166W, strain qcr8, hits give low values 1 | locus YJL168C, strain set2, hits give low values 1.01 | locus YJL187C, strain SWE1 (second series), hits give low values 1.01 | locus YJR043C, strain POL32, hits give low values 1.03 | locus YJR066W, strain TOR1, hits give low values 0.985
